Measurements: PubChem BioAssay (NCATS)
Unmarked numbers belong to inactive results. Records with an inconclusive call do not appear. Calls of active or inactive are those of the source. Unless noted, calls follow the shape of the dose curve; as a rule, active = well fitted curve in either direction with a large enough effect (not every such curve was filed as active); inconclusive = small, poorly fitted or top-dose-only effect, or another doubt; inactive = flat fitted curve, though single readings scatter.

Key:
[1] = biological target: Lysosomal acid glucosylceramidase (Homo sapiens) (UniProt P04062); experiment: Glucocerebrosidase-p2 (AID 348; in the data active = potency below about 10 µM; also: potency is read from the fitted curve at half-maximal effect); conditions: purified GBA, blue fluorogenic substrate, 40 min
Sequence of Lysosomal acid glucosylceramidase (Homo sapiens) (P04062 whole entry, looked up): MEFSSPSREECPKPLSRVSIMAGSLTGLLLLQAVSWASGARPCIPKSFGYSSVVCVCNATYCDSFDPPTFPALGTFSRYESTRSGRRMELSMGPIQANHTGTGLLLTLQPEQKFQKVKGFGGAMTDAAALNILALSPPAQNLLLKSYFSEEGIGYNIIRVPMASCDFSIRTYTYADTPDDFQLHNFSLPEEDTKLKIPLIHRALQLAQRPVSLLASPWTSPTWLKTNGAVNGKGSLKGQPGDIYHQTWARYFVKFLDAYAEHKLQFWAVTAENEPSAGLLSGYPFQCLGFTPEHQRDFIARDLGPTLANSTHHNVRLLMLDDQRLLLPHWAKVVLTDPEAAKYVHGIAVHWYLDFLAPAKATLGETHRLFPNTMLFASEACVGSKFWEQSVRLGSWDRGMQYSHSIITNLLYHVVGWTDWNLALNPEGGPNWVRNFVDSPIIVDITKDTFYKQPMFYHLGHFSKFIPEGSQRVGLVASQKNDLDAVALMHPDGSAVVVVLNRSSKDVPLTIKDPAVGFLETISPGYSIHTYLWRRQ
Outline: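 Compounds titrated from 0.6 nM upwards against 0.2 nM enzyme in pH 5.9 citric acid/KH2PO4, taurocholate, tween-20; blue fluorogenic substrate 80 uM, 40 min room temperature, stopped and read Ex 365/Em 440 for AC50.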

[2] = AP1 Signaling Pathway (AID 357); conditions: ME-180 AP-1-bla reporter, EGF-induced, beta-lactamase ratio, 5 h; at 7.69 µM (top of the series) unless noted;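 also: ME-180 reporter cells stimulated with EGF at its EC50 level; % is scaled to controls: 0 for no effect and ±100 for the full control effect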
Outline: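 AP-1-bla ME-180 cells, Opti-MEM + 0.5% dialyzed FBS, plated overnight 37 °C. Cpd titration + EC50 EGF, 5 h 37 °C. CCF4 2.5 h RT; ex 405, em 460/530 ratio → %activity, AC50.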

[3] = NFAT Signaling Pathway (AID 444); conditions: Jurkat NFAT-bla M1, carbachol, beta-lactamase ratio, 5 h; at 7.69 µM (top of the series) unless noted;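 also: carbachol stimulus at about its EC50 of 1 µM final; % is scaled to controls: 0 for no effect and ±100 for the full control effect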
Outline: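 Jurkat cells with NFAT-driven β-lactamase reporter and co-expressed M1 receptor, stimulated with carbachol (final 1 uM, ~EC50), compound titration, 5 h at 37 °C. CCF4 loaded 1 h at RT; 460/530 nm ratio gave %activity and AC50.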

[4] = Stat Signaling Pathway (AID 446); conditions: ME-180 SIE beta-lactamase reporter, IL-6 stimulated, 5 h; at 7.69 µM (top of the series) unless noted;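 also: ME-180 cervical cancer cells given 40 pM IL-6 alongside compound; SIE-controlled beta-lactamase reporter measured as 460/530 nm FRET emission ratio; % is scaled to controls: 0 for no effect and ±100 for the full control effect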
Outline: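 IL-6/STAT signaling read in ME-180 cells via an SIE beta-lactamase reporter. Stimulus was 40 pM IL-6 (its AC50) for 5 hrs, so both activation and inhibition register.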

[5] = biological target: Glucocorticoid receptor (Homo sapiens) (UniProt P04150); experiment: GR-EFC Redistribution (AID 451; calls by dose curve; also: potency is read from the fitted curve at half-maximal effect); conditions: CHO-K1 GR-EFC translocation, beta-gal luminescence, 2 h
Sequence of Glucocorticoid receptor (Homo sapiens) (P04150 whole entry, looked up, the tested form may be a part): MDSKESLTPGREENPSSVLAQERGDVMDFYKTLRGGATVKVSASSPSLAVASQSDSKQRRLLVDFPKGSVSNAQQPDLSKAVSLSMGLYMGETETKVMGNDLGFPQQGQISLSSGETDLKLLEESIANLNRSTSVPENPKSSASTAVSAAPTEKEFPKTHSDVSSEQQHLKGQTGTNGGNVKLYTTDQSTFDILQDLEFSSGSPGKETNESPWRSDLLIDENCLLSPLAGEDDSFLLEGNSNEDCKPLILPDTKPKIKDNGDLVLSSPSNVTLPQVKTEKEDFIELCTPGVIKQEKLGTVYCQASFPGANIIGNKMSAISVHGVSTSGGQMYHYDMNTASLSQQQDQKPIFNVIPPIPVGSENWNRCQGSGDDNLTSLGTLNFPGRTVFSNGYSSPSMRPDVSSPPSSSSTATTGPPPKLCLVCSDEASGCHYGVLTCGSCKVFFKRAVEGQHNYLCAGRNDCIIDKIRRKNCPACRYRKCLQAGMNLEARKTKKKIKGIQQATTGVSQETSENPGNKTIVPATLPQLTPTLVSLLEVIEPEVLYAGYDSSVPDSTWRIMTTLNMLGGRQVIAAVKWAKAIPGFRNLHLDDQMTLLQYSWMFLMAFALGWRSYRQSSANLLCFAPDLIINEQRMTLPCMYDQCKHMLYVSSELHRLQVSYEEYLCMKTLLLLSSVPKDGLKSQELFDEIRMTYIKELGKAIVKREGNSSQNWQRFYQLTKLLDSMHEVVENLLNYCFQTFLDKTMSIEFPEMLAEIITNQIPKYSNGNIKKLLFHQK
Outline: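 CHO-K1 cells expressing nuclear EA and GR-ED fragments of b-gal; compounds titrated up to 46 uM final, 2 h at 37 C. GR nuclear translocation read as complemented b-gal luminescence after 1 h RT detection.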

[6] = biological target: Mitogen-activated protein kinase 10 (Mus musculus) (UniProt Q61831); experiment: JNK3 AlphaScreen Assay (AID 530); conditions: JNK3 lysate, c-Jun phosphorylation; series mostly up to 11.4 µM;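 also: kinase came from lysate of stimulated human HepG2 cells; signal reports phosphorylation of biotinylated GST-cJun 1-79 at Ser73 with 10 µM ATP; % is scaled to controls: 0 for no effect and ±100 for the full control effect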
Outline: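 qHTS format: compounds tested as titrations against IL-1beta/TNF-alpha-activated HepG2 lysate JNK3 with biotin-GST-cJun substrate and 10 uM ATP at room temperature. Loss of anti-phospho-cJun AlphaScreen signal indicates inhibition.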

[7] = biological target: 3',5'-cyclic-AMP phosphodiesterase 4B (Homo sapiens) (UniProt Q07343); experiment: qHTS Assay for Inhibitors of PDE-IV (AID 607; active = well fitted activation curve with a large enough effect in the main read-out, with a control signal flat, not every such curve was filed as active; also: % of control where 0% means no effect); conditions: HEK293 ACTOne CNG channel cells, membrane potential fluorescence; series mostly up to 22.9 µM
Sequence of 3',5'-cyclic-AMP phosphodiesterase 4B (Homo sapiens) (Q07343 whole entry, looked up): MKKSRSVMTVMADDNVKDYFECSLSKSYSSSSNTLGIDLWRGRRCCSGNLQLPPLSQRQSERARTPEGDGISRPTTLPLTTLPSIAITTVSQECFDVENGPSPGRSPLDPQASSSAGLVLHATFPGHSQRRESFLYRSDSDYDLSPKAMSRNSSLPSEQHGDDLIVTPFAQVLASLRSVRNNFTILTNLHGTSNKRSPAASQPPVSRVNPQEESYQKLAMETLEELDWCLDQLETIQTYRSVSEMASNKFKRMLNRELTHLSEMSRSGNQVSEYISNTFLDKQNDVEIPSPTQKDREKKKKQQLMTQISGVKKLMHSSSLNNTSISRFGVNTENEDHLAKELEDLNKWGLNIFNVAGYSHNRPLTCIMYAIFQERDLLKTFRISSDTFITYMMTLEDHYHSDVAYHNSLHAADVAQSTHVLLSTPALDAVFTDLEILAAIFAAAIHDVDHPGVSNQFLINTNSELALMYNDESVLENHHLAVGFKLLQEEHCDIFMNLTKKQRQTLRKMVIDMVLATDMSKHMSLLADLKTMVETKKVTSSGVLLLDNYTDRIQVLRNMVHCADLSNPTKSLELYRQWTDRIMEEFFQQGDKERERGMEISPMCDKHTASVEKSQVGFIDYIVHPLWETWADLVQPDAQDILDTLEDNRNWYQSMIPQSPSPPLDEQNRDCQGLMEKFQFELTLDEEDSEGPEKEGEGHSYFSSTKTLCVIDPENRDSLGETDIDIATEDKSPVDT
Outline: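 Live HEK293 cells with a modified cyclic nucleotide-gated (CNG) channel report intracellular cAMP via membrane-potential dye fluorescence (ex 535/em 590 nm). Endogenous PDE-IV was targeted. Compounds were tested at up to 22.9 uM final; RO 20-1724 100 uM served as control.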

[8] = biological target: Cytochrome P450 3A4 (Homo sapiens) (UniProt P08684); experiment: qHTS Assay for Activators of Cytochrome P450 3A4 (AID 885; active = well fitted curve in the direction sought with a large enough effect; an effect the other way counts as inactive or inconclusive; also: nearly all actives have a fitted effect of over 65% in size); conditions: recombinant CYP3A4, Luciferin-PPXE luminescence, 60 min; series mostly up to 11.4 µM
Sequence of Cytochrome P450 3A4 (Homo sapiens) (P08684 whole entry, looked up): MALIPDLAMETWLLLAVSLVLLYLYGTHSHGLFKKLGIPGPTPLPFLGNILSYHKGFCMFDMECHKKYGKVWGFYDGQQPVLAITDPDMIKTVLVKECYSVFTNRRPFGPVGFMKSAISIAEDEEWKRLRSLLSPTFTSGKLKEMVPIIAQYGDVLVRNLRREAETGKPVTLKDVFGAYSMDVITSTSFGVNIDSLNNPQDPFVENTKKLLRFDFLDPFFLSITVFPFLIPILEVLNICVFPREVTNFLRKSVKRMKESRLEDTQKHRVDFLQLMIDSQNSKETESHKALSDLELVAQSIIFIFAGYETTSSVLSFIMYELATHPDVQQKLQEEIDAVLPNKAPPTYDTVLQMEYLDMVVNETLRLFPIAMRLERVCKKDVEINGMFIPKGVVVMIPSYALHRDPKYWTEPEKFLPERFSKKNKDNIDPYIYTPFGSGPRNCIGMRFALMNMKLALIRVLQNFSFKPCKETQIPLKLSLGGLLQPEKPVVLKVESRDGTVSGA
Outline: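 Quantitative HTS format: compounds preincubated with 20nM human CYP3A4 and Luciferin-PPXE substrate at KM, reaction started by NADPH regeneration, stopped after 60 min, luciferase luminescence read 20 min later.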

[9] = biological target: Cytochrome P450 2C19 (Homo sapiens) (UniProt P33261); experiment: qHTS Assay for Inhibitors and Substrates of Cytochrome P450 2C19 (AID 899; active = well fitted curve in the direction sought with a large enough effect; an effect the other way counts as inactive or inconclusive; also: % is scaled to controls: 0 for no effect and ±100 for the full control effect; nearly all actives have a fitted effect of over 60% in size); conditions: recombinant CYP2C19, luciferin-H EGE luminescence; series mostly up to 11.4 µM
Sequence of Cytochrome P450 2C19 (Homo sapiens) (P33261 whole entry, looked up): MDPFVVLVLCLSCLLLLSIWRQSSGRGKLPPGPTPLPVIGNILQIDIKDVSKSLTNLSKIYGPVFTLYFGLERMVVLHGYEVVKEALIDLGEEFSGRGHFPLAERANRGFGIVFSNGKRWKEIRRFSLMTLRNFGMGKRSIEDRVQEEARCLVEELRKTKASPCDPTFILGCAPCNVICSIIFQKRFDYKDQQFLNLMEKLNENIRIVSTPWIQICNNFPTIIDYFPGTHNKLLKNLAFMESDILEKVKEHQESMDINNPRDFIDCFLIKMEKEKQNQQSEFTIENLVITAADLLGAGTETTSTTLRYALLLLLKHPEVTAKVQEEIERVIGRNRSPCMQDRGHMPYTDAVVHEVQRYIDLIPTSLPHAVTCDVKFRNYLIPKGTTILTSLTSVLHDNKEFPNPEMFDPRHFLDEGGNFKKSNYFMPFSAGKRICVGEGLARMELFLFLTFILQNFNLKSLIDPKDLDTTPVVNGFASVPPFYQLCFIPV
Outline: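 Signal comes from luciferase acting on luciferin released by CYP2C19-mediated hydroxylation of Luciferin-H EGE, 10uM (KM). Assay mix: 5nM enzyme, 50mM KPO4; 60 min at 37C with NADPH regeneration. Data normalized against 57uM ketoconazole.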

[10] = biological target: Glucocorticoid receptor (Homo sapiens) (UniProt P04150); experiment: GR-GFP Redistribution (AID 450;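 active = compounds whose dose series gives a full or clear partial fitted curve of increased nuclear translocation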; also: potency is read from the fitted curve at half-maximal effect); conditions: U2OS GR-GFP nuclear translocation, laser cytometry, 2 h
[11] = biological target: Cytochrome P450 2D6 (Homo sapiens) (UniProt P10635); experiment: qHTS Assay for Inhibitors and Substrates of Cytochrome P450 2D6 (AID 891; active = well fitted curve in the direction sought with a large enough effect; an effect the other way counts as inactive or inconclusive; also: potency is read from the fitted curve at half-maximal effect; nearly all actives have a fitted effect of over 60% in size); conditions: recombinant CYP2D6, luciferin-ME EGE luminescence; series mostly up to 11.4 µM
Sequence of Cytochrome P450 2D6 (Homo sapiens) (P10635 whole entry, looked up): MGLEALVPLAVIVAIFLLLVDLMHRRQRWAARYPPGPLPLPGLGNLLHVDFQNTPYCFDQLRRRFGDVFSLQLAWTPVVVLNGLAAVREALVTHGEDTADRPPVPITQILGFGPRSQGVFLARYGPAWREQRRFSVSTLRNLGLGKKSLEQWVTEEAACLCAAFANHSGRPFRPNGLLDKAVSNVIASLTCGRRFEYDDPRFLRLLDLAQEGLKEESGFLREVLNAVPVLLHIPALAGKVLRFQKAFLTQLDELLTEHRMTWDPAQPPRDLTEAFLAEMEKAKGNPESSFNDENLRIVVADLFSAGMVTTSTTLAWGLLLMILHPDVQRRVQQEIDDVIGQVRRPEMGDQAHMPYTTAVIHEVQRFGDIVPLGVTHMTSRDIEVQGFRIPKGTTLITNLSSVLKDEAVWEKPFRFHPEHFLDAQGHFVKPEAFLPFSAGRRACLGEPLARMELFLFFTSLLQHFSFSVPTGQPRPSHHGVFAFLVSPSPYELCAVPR
Outline: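 Human CYP2D6 (5 nM) with 30 uM Luciferin-ME EGE (at Km) in 100 mM KPO4, compound preincubated 10 min, then NADPH regeneration system for 60 min at room temperature. Luciferin read by luminescence; normalized to 1.43 uM quinidine.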

[12] = qHTS Assay for Identification of Small Molecule Agonists for Hypoxia Response Element Signaling Pathway (AID 914; active = well fitted activation curve with a large enough effect in the signal ratio, with a control signal flat, not every such curve was filed as active; the % refers to the signal ratio; also: % of control where 0% means no effect); conditions: ME-180 HRE-bla reporter, beta-lactamase ratio, CoCl2, 17 h; activation: active compounds read high
Outline: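 ME-180 cells carrying an HRE-driven beta-lactamase reporter were treated with compounds in a titration series plus an EC50 level of CoCl2 for 17 h at 37 degrees Celsius; CCF4 readout as the 460nm/530nm ratio gave AC50 values.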

Row | SMILES | Potency [1] [µM] | activity change, negative = inhibition [2] [%] | activity change, negative = inhibition [3] [%] | activity, negative = inhibition [4] [%] | Potency [5] [µM] | Potency [6] | Potency [7] | Potency [8] | Potency [9] | Potency [10] [µM] | Potency [11] | activation [12] [%]
1 | O=C(O)[C@H]1CCCC[C@@H]1C(=O)Nc1nc2ccccc2[nH]1 | > 11.4 | 1.58 | 9.82 | 2.07 | > 9.22 | inactive | inactive | – | – | – | – | –
2 | O=c1[nH]c(SCc2cccc([N+](=O)[O-])c2)nc2nc[nH]c12 | > 11.4 | -0.65 | -8.58 | 8.09 | – | inactive | inactive | inactive | inactive | – | – | –
3 | C[N+](C)([O-])Cc1cc(-c2ccccc2)ccc1O | > 11.4 | -2.32 | 1.32 | -3.36 | – | inactive | inactive | – | – | > 46 | – | –
4 | C(=Nc1ccc2c(c1)Cc1ccccc1-2)c1ccccn1 | > 11.4 | -0.541 | 1.45 | 0.131 | > 9.22 | inactive | inactive | – | – | – | – | –
5 | O=C1OC2(c3ccc(O)cc3Oc3cc(O)ccc32)c2c1c(-c1ccccc1)c(-c1ccccc1)c(-c1ccccc1)c2-c1ccccc1 | > 11.4 | -28.2 | 5.71 | -17.7 | > 9.22 | inactive | inactive | – | – | – | – | –
6 | O=C(O)c1oc(C(=O)O)c(C(=O)O)c1C(=O)O | > 11.4 | 10.9 | 7.7 | – | > 9.22 | inactive | inactive | – | – | > 46 | – | –
7 | CC(C)c1ccc2c(c1)CC[C@H]1[C@@](C)(CN)CCC[C@@]21C | > 11.4 | 6.87 | 30 | 11.3 | – | inactive | inactive | – | – | – | 1.26 µM (active) | –
8 | NS(=O)(=O)c1ccc(NC(=O)Nc2ccccc2F)cc1 | > 11.4 | -3.3 | 20.2 | 2.14 | – | inactive | inactive | – | – | > 46 | – | 3.83
9 | O=C(O)CCCN1CCCCC1 | > 11.4 | 9.35 | 1.19 | 9.26 | > 9.22 | inactive | inactive | – | – | – | – | –
10 | COc1ccc(-n2c(=O)c(-c3cccs3)nc3cnc(Oc4ccccc4)nc32)cc1 | > 11.4 | -6.68 | -26.9 | – | > 46 | inactive | inactive | – | – | > 9.22 | – | –
11 | NC[C@H]1O[C@@H](n2cnc3c(=O)[nH]c(N)nc32)[C@@H](O)[C@@H]1O | > 11.4 | -6.27 | 5.35 | 3.9 | – | inactive | inactive | – | – | > 46 | – | 4.86
12 | CN1CCC[C@@H]1c1cccnc1.O=C(O)c1ccccc1O.O=C([OH2+])c1ccccc1O.O=C([OH2+])c1ccccc1O.O=C([OH2+])c1ccccc1O.[Mn] | > 11.4 | 13.3 | -2.84 | -11.4 | – | inactive | inactive | – | – | – | – | –
13 | COc1ccc(C(=O)N2CCC3(CC2)CCN(c2ccccn2)CC3)cc1 | > 11.4 | -1.45 | -26.9 | -10.1 | > 46 | inactive | inactive | – | – | – | – | –
14 | c1ccc(-c2ccc(-c3ccc(C4=NCCN4)cc3)o2)cc1 | > 11.4 | 8.2 | 9.65 | 25.4 | > 9.22 | inactive | inactive | – | – | – | – | –
15 | O=C(O)CCCc1ccc2ccccc2c1 | > 11.4 | -3.28 | -9.96 | 3.96 | > 9.22 | inactive | inactive | – | – | – | – | -6.23
16 | CN(C)Cc1cc(C(C)(C)C)cc(CN(C)C)c1O | > 11.4 | 12.4 | 3.21 | – | > 9.22 | inactive | inactive | – | – | > 46 | – | –
17 | COc1ccc(C(=O)N2CCC[C@@]3(CCN(c4ccccc4)C3)C2)cc1 | > 11.4 | -5.32 | -9.66 | -1.29 | > 46 | – | – | inactive | – | – | – | –
18 | O=C(O)CN(CCN(CC(=O)O)CC(=O)O)CC(=O)O.[Cu] | > 11.4 | -4.33 | 0.389 | 6.67 | – | inactive | inactive | – | – | – | – | –
19 | Cc1nn(-c2ccc(S(=O)(=O)O)cc2)c(O)c1N=Nc1ccc(-c2ccc(N=Nc3ccc4c(S(=O)(=O)O)cc(S(=O)(=O)O)c(N)c4c3O)c(O)c2)cc1O.[Cu].[Cu] | > 11.4 | 8.16 | 6.08 | – | > 9.22 | inactive | inactive | – | – | > 46 | – | –
